Sampled rows, rich in hits. Any-hit rate of the full collection: about 3.4%.
PAFAH1B3 FP inh = blocks human PAF acetylhydrolase 1B catalytic subunit 3; Q15102; hit rate 0.28% among 340,000; AID 492972; inhibition, % at 3.39 µM; recombinant PAFAH1B3, FP-rhodamine probe, fluorescence polarization;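 active = inhibition above the screen-wide average of all tested compounds plus 3 SD, cut at about 25% in these data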;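 also: 0% = enzyme with DMSO only and 100% = wells lacking PAFAH1B3 protein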
PP5 inh = blocks human protein phosphatase 5 activity; P53041; purified PP5c, OMFP substrate fluorescence; hit rate 0.18% among 320,000; AID 1987; inhibition, % at 6.7 µM;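 active = inhibition above the campaign's mean inhibition across all tested compounds plus 3 SD, cut at about 9.5% in these data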;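 also: 0% = DMSO only and 100% = 100 µM cantharidin control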
pPAFAH FP inh = inhibitors of human plasma PAF acetylhydrolase (pPAFAH); Q13093; recombinant pPAFAH, FP-rhodamine probe fluorescence polarization; inhibition, % at 3.39 µM; hit rate 1.5% among 330,000;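 active = inhibition above the mean inhibition across the screen plus 3 SD, cut at about 25% in these data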;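 also: inhibitors block binding of the rhodamine activity-based probe so polarization drops; 0% = enzyme with DMSO and 100% = wells lacking pPAFAH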
PAFAH2 FP inh = inhibitors of human PAFAH2 | Q99487 | recombinant PAFAH2, FP-rhodamine activity probe, fluorescence polarization | inhibition, % at 3.39 µM | hit rate 0.99% among 340,000 | AID 492956;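 active = inhibition above the mean over all tested compounds plus 3 SD, cut at about 30% in these data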;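 also: inhibitors block probe labeling of enzyme so polarization drops; 0% = enzyme with DMSO and 100% = wells lacking PAFAH2 protein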
PP1 inh = counter-screen for PP5 inhibitors: inhibitors of human PP1-alpha; purified PP1alpha, OMFP fluorescence; hit rate 0.9% among 320,000; P62136; inhibition, % at 6.7 µM;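 active = inhibition above the mean inhibition of all tested compounds plus 3 SD, computed separately for each screening campaign, cut at about 15% in these data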
Target sequence (P62136 whole entry, looked up): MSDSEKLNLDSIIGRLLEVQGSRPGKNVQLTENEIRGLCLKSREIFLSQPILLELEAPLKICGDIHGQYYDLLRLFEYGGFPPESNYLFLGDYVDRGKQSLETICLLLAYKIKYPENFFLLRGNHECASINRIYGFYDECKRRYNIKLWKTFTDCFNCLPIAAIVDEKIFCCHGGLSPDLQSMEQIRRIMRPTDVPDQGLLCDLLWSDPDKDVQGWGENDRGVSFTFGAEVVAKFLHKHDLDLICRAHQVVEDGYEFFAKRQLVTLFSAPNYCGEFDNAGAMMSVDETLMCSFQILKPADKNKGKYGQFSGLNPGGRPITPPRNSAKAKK
PAFAH1B2 inh = PAFAH1B2 (human) inhibition; AID 492953; inhibition, % at 3.39 µM; hit rate 1.2% among 340,000; recombinant PAFAH1B2, FP-rhodamine activity probe, fluorescence polarization;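 active = inhibition above the mean of all tested compounds plus 3 SD, cut at about 24% in these data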;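 also: 0% = enzyme with DMSO and 100% = wells lacking PAFAH1B2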
* hit, by the source's call; x = not tested or not shown.

SMILES | PAFAH1B3 FP inh | PP5 inh | pPAFAH FP inh | PAFAH2 FP inh | PP1 inh | PAFAH1B2 inh
CC1CCCCC1NC(=O)CSc1nnc(COc2ccc(Cl)cc2)o1 (configuration not stated) | 9.8 | 1.1 | -1.4 | -13.3 | 2.9 | 28.9*
Cc1ccc(S(=O)(=O)N2CCCCC2)cc1C(=O)OC(C)C(=O)NCC1CCCCC1 (configuration not stated) | -1.6 | x | x | -4.0 | x | 4.0
COc1ccc(NS(=O)(=O)c2ccc(Cl)c(NC(=O)c3cccnc3Cl)c2)cc1 | 0.0 | 0.5 | 29.6* | 5.1 | -3.6 | 2.0
COc1ccc(S(=O)(=O)N2CCOCC2)cc1NC(=O)c1cccc(-n2cccc2)c1 | 6.4 | 0.0 | 16.9 | 11.1 | 7.3 | 2.3
COc1ccc(NS(=O)(=O)c2cccc(C(=O)NCc3cccnc3)c2)cc1 | 3.5 | -0.4 | 27.3* | 6.1 | -5.9 | 2.7
CCc1c(C)nc2cc(-c3ccc(Cl)cc3)[nH]n2c1=O | 0.3 | -0.7 | 8.9 | 1.8 | 3.5 | 2.3
O=C(N/N=C/c1ccc(Cl)cc1)c1cc(-c2cccnc2)nc2ccccc12 | -5.2 | 2.0 | -8.1 | -4.7 | 16.9* | -7.4
COc1cc(C=O)ccc1OCCOCCOc1ccc(Cl)cc1 | 2.2 | 3.0 | 1.7 | 2.4 | 2.7 | 2.2
Cc1nn(-c2ccccc2)c(C)c1NC(=O)COC(=O)c1ccccc1 | -0.7 | -0.9 | 5.8 | 18.7 | -1.6 | 3.9
Cc1ccc(CN(C(=O)c2ccc([N+](=O)[O-])cc2)C2CCS(=O)(=O)C2)o1 (configuration not stated) | 3.2 | 1.0 | 0.8 | -0.1 | -6.8 | 4.0
Cc1c(N)cc(S(=O)(=O)O)cc1NC(=O)c1cccc([N+](=O)[O-])c1 | 6.5 | x | x | 1.9 | x | 0.1
O=C(O)C(c1ccccc1)C(O)C1CCCC1 (configuration not stated) | -1.6 | x | x | 2.4 | x | 15.7
O=C(NCC(c1cccs1)N1CCOCC1)c1ccc(OCc2ccccc2)cc1 (configuration not stated) | 6.2 | 2.9 | 1.4 | -1.4 | 1.3 | 5.0
CSCCC(NS(=O)(=O)c1cccc(C(F)(F)F)c1)C(=O)Nc1ccccc1N1CCCC1 (configuration not stated) | 2.6 | 2.4 | 10.1 | 6.2 | -0.8 | 26.3*
COc1cc(NC(=O)CSc2ncnc3scc(-c4ccccc4)c23)c(C(=O)O)cc1OC | 9.0 | -2.0 | 30.9* | 29.1 | -0.8 | 4.8
Cn1cnc2c(cnn2C)c1=N | 10.8 | x | x | -4.4 | x | 2.9
N/C(Cc1cccs1)=N\OC(=O)COc1ccc(Br)cc1Cl | 0.6 | 0.7 | 5.2 | 4.8 | -0.5 | 9.5
O=C(OCc1nnc(-c2ccccc2)o1)c1cccnc1Cl | 3.4 | 1.0 | 0.6 | 21.1 | 0.7 | 2.9
O=C(COC(=O)c1cccc(S(=O)(=O)NCc2ccccc2)c1)NC1CC1 | 12.8 | x | 27.1* | 26.8 | x | 13.5
CCN1C(=O)N(C)C2(c3ccccc3)N(C)C(=O)N(C)C12c1ccccc1 (configuration not stated) | 1.6 | 0.7 | -2.7 | 5.2 | -0.4 | 38.4*
O=c1oc(-c2ccccc2)cc(Cl)c1Cl | 7.0 | 1.6 | -1.8 | -5.2 | 4.7 | -0.2
CC(=O)OCC1=C(C(=O)O)N2C(=O)C(NC(=O)c3ccc(COc4cccc(Cl)c4Cl)o3)C2SC1 (configuration not stated) | 8.3 | 0.5 | 30.4* | 12.0 | 3.8 | 9.5
O=c1[nH]c(=S)n(C2CCCCC2)c(O)c1C=NCCN1CCOCC1 | 4.1 | 1.7 | 6.7 | 3.6 | -1.1 | 28.6*
CCCCN(c1ccccc1)S(=O)(=O)c1cccc(C(=O)Nc2c(C)n(C)n(-c3ccccc3)c2=O)c1 | 1.3 | x | x | 4.6 | x | 0.4
Cc1ccc(CNC(=O)COc2ccc(S(=O)(=O)N3CCOCC3)cc2)cc1 | 4.2 | -1.0 | 28.4* | -5.1 | -6.2 | 2.5
SMILES | PAFAH1B3 FP inh | PP5 inh | pPAFAH FP inh | PAFAH2 FP inh | PP1 inh | PAFAH1B2 inh
COc1ccc([C@@H]2CC=C(C(=O)O)[C@H](c3ccc(C(C)(C)C)cc3)N2S(=O)(=O)c2ccc(C)cc2)cc1OC | -1.7 | x | 3.1 | -2.7 | x | 13.2
O=S(=O)(c1ccc(NC(=S)N/N=C/c2cccc(Oc3ccccc3)c2)cc1)N1CCOCC1 | -6.0 | 3.5 | -0.6 | -5.5 | -0.3 | -2.3
CC(=O)c1sc(N/N=C/c2cccc(O)c2)nc1C | 6.0 | 1.8 | 7.0 | 3.8 | -0.5 | 1.9
O=C(Nc1cccc2ccccc12)C1CCN(C(=O)NCc2ccccc2)CC1 | -3.1 | 1.0 | 3.8 | 9.4 | -9.5 | 4.2
CN(NC(=O)NN(C)C(=O)c1ccccc1)C(=O)c1ccccc1 | 7.7 | x | x | 0.8 | x | -0.3
Cc1ccc([C@@H]2CC=C(C(=O)O)CN2S(=O)(=O)c2ccc(C)cc2)cc1 | 13.9 | 0.0 | 4.9 | -3.0 | 0.5 | 28.6*
C/C(=N\OC(=O)c1ccc(F)cc1)c1ccc(F)c(F)c1 | -5.5 | 1.9 | 3.2 | 37.3* | -2.0 | 22.2
Cc1ccc(NS(=O)(=O)c2ccc3c(c2)NC(=O)CCS3)c(C)c1 | 8.1 | 1.7 | 30.3* | 9.0 | 2.1 | 13.5
CN(C(=O)c1cccc(COc2ccc(Cl)cc2Cl)c1)c1ccccc1 | -6.6 | 3.0 | 2.0 | -0.9 | 2.5 | 26.6*

Screening data (PubChem)
